{"source": "PubChem BioAssay (NCATS)", "key": {"[1]": {"target": "Cytochrome P450 2D6 (Homo sapiens) (UniProt P10635)", "sequence (P10635 whole entry, looked up)": "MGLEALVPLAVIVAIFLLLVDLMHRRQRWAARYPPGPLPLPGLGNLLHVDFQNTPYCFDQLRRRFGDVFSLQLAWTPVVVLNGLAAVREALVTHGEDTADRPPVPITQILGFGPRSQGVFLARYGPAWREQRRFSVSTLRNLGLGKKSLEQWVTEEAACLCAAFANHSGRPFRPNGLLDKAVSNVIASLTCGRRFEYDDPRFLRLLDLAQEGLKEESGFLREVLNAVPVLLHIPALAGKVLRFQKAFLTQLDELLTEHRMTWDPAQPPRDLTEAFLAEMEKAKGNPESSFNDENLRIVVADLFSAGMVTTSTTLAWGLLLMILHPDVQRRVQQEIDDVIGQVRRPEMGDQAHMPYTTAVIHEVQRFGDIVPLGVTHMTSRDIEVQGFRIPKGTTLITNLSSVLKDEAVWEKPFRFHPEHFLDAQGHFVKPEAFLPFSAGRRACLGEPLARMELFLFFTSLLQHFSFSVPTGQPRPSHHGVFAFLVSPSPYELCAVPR", "assay": "Cytochrome P450 family 2 subfamily D member 6 (CYP2D6) small molecule antagonists: luciferase biochemical (cell-free) qHTS assay (AID 1645840); note: nearly all actives have a fitted effect of over 55% in size; note: potency is the fitted concentration of half-maximal effect", "method_in_brief": "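P450-Glo CYP2D6 system: proluciferin substrate converted by enzyme to luciferin, read by luminescence proportional to activity. Enzyme-substrate mix with compound 10 min at room temperature, then NADPH regeneration 1 h before detection reagent.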"}, "[2]": {"target": "Cytochrome P450 2C9 (Homo sapiens) (UniProt P11712)", "sequence (P11712 whole entry, looked up)": "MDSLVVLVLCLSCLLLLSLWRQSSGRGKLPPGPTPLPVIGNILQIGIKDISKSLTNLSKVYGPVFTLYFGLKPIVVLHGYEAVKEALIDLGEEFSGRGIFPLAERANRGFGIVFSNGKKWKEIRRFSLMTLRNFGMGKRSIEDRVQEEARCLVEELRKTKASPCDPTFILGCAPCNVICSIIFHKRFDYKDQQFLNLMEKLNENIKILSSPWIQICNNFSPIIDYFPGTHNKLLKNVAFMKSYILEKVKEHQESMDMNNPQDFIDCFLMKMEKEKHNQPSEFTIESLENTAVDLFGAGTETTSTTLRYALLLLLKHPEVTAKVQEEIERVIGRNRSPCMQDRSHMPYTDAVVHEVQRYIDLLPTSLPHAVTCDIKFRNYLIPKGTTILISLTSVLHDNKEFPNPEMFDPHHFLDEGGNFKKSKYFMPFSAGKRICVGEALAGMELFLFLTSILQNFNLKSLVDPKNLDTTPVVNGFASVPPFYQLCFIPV", "assay": "Cytochrome P450 family 2 subfamily C member 9 (CYP2C9) small molecule antagonists: luciferase biochemical (cell-free) qHTS assay (AID 1645842); note: nearly all actives have a fitted effect of over 55% in size; note: potency is the fitted concentration of half-maximal effect", "method_in_brief": "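P450-Glo CYP2C9 system: proluciferin substrate with enzyme in mix containing 0.4% BSA, 10 min at room temperature, then NADPH regeneration solution added and incubated 1 h at 37C. Detection reagent stopped reaction; luminescence read after 20 min as RLU.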"}, "[3]": {"target": "Rap guanine nucleotide exchange factor 3 (Homo sapiens) (UniProt O95398)", "sequence (O95398 whole entry, looked up)": "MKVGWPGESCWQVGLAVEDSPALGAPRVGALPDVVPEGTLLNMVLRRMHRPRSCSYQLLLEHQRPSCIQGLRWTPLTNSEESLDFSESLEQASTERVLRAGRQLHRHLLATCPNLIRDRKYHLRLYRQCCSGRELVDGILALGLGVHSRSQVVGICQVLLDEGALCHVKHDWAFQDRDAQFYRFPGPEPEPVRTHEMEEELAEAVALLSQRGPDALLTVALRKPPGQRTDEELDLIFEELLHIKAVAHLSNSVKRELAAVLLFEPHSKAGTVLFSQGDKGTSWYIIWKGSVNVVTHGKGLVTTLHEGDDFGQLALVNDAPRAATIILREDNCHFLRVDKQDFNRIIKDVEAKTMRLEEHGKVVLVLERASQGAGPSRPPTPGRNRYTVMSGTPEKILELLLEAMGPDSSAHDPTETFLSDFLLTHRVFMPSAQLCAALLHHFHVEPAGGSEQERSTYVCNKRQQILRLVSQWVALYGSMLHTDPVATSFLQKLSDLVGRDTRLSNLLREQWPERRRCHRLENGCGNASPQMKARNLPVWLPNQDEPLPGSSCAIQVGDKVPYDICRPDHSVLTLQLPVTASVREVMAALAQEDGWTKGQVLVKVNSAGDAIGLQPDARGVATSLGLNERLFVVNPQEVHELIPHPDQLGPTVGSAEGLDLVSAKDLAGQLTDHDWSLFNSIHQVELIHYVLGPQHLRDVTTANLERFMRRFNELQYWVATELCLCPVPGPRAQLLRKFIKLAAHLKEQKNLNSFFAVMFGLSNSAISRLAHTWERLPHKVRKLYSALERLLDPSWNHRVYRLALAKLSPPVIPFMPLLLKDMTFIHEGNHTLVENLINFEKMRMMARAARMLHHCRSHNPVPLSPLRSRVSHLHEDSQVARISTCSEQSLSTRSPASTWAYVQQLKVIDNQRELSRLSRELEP", "assay": "Confirmatory qHTS for antagonist of cAMP-regulated guanine nucleotide exchange factor 3 (EPAC1) (AID 1645880; active = well fitted curve in the direction sought with a large enough effect; an effect the other way counts as inactive or inconclusive; note: potency is the fitted concentration of half-maximal effect; nearly all actives have a fitted effect of over 55% in size)", "method_in_brief": "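Released BODIPY-GDP fluoresces less than Rap1-bound BODIPY-GDP; the signal is followed at 480/540 nm at 5-min intervals over 30 min, after 5 min at room temperature. Reactions contain 100 nM EPAC1, 250 nM RAP1B-BODIPY-GDP and 50 uM GDP; results are normalized to ATA and DMSO.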"}, "[4]": {"target": "Rap guanine nucleotide exchange factor 3 (Homo sapiens) (UniProt O95398)", "assay": "Confirmatory qHTS for agonist of cAMP-regulated guanine nucleotide exchange factor 3 (EPAC1) (AID 1645881; active = well fitted curve in the direction sought with a large enough effect; an effect the other way counts as inactive or inconclusive;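 note: EPAC1 catalysed release of BODIPY-GDP from Rap1B seen as fluorescence loss; nearly all actives have a fitted effect of over 75% in size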)"}, "[5]": {"target": "Rap guanine nucleotide exchange factor 4 (Homo sapiens) (UniProt Q8WZA2)", "sequence (Q8WZA2 whole entry, looked up)": "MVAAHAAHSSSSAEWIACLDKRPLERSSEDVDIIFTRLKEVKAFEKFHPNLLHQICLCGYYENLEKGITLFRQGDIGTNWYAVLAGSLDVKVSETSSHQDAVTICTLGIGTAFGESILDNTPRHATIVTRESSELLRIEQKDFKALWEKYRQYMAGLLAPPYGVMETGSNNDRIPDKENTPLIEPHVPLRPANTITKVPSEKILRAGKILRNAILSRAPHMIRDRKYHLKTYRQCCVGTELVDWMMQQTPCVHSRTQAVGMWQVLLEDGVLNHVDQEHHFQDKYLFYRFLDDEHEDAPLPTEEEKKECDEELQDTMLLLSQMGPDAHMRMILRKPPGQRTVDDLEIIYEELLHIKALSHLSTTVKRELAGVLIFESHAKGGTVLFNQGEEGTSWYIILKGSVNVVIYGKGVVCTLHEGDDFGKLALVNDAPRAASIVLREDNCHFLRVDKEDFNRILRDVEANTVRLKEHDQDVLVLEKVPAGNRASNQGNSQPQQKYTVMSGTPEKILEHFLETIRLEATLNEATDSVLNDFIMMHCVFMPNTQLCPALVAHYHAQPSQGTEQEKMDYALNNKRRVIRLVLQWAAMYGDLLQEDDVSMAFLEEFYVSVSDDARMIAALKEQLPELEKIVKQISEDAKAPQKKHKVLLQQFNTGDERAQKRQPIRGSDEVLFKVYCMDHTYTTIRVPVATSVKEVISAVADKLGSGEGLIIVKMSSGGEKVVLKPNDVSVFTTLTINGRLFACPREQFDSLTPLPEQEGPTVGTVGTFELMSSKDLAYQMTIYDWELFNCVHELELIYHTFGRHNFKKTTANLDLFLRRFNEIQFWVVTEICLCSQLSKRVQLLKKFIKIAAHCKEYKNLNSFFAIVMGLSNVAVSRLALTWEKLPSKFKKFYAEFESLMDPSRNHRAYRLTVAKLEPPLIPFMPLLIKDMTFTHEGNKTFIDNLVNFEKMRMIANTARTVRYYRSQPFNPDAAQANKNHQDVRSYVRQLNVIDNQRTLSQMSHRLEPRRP", "assay": "Confirmatory qHTS for agonist of cAMP-regulated guanine nucleotide exchange factor 4 (EPAC2) (AID 1645884; active = well fitted curve in the direction sought with a large enough effect; an effect the other way counts as inactive or inconclusive;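 note: nucleotide exchange releases bodipy-GDP from Rap1 and this lowers its fluorescence; nearly all actives have a fitted effect of over 65% in size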)"}, "[6]": {"target": "Rap guanine nucleotide exchange factor 4 (Homo sapiens) (UniProt Q8WZA2)", "assay": "Confirmatory qHTS for antagonist of cAMP-regulated guanine nucleotide exchange factor 4 (EPAC2) (AID 1645885; active = well fitted curve in the direction sought with a large enough effect; an effect the other way counts as inactive or inconclusive; note: nearly all actives have a fitted effect of over 25% in size)"}, "[7]": {"target": "Rap guanine nucleotide exchange factor 3 (Homo sapiens) (UniProt O95398)", "assay": "Counterscreen qHTS for antagonist of cAMP-regulated guanine nucleotide exchange factor 3 (EPAC1) (AID 1645888; active = well fitted curve in the direction sought with a large enough effect; an effect the other way counts as inactive or inconclusive)", "method_in_brief": "(§1)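 Rap1B-BODIPY-GDP 250 nM + GDP 50 uM; cpds 7-pt, final 9.74 nM–152 uM (activator mode) or from 7.32 nM upwards (inhibitor mode); RT; FI 480/540 nm at 5 and 30 min, then ± cAMP, reread.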"}, "[8]": {"target": "Rap guanine nucleotide exchange factor 3 (Homo sapiens) (UniProt O95398)", "assay": "Counterscreen qHTS for agonist of cAMP-regulated guanine nucleotide exchange factor 3 (EPAC1) (AID 1645889; active = well fitted curve in the direction sought with a large enough effect; an effect the other way counts as inactive or inconclusive)", "method_in_brief": "as §1"}}, "note": "Records with an inconclusive call do not appear. Values without a mark were called inactive. The source made the active and inactive calls. Unless noted, calls come from the whole dose curve; as a rule, active = well fitted curve in the direction sought with a large enough effect in the repeat runs; inconclusive = weak or mixed curves; inactive = no such curve, though single readings can be large; an effect the other way counts as inactive or inconclusive."}
{"smiles": "NC(=O)C[C@H](N)C(=O)O", "values": [{"measurement": "Potency", "setting": "[1]", "result": "inactive"}, {"measurement": "Potency", "setting": "[2]", "result": "inactive"}]}
{"smiles": "CC1=C(C(=O)Nc2cccc(CN)c2)C(c2ccccc2Cl)N=C(Nc2nc3ccccc3o2)N1", "note": "(stereo not given)", "values": [{"measurement": "Potency", "setting": "[1]", "result": "3.38 µM (active)"}, {"measurement": "Potency", "setting": "[2]", "result": "5.35 µM (active)"}]}
{"smiles": "CC(C)c1ccc(Nc2c(-c3ccccn3)nc3ccccn23)cc1", "values": [{"measurement": "Potency", "setting": "[1]", "result": "26.8 µM (active)"}, {"measurement": "Potency", "setting": "[2]", "result": "1.2 µM (active)"}]}
{"smiles": "COc1ccc(-n2nc3c(N4CCCC(C(=O)NCCc5ccccc5C)C4)nnc(C)c3c2C)cc1", "note": "(stereo not given)", "values": [{"measurement": "Potency", "setting": "[1]", "result": "2.68 µM (active)"}, {"measurement": "Potency", "setting": "[2]", "result": "0.674 µM (active)"}]}
{"smiles": "Cc1ccc(Cn2ccnc2SCC(=O)Nc2nc3ccccc3s2)cc1", "values": [{"measurement": "Potency", "setting": "[1]", "result": "10.7 µM (active)"}, {"measurement": "Potency", "setting": "[2]", "result": "8.49 µM (active)"}]}
{"smiles": "COC(=O)c1ccc(C2C=C(c3ccc(Cl)cc3)Nc3nc4ccccc4n32)cc1", "note": "(stereo not given)", "values": [{"measurement": "Potency", "setting": "[1]", "result": "3.38 µM (active)"}, {"measurement": "Potency", "setting": "[2]", "result": "2.68 µM (active)"}]}
{"smiles": "CCOC(=O)N1CCc2c(sc3c2c(=O)n(Cc2ccccc2)c(=O)n3CC(=O)Nc2cccc(C)c2)C1", "values": [{"measurement": "Potency", "setting": "[1]", "result": "1.51 µM (active)"}, {"measurement": "Potency", "setting": "[2]", "result": "4.25 µM (active)"}]}
{"smiles": "CC(=O)Nc1ccc(C)cc1-c1nc2ccccc2n(CC(=O)Nc2cc(Cl)ccc2C)c1=O", "values": [{"measurement": "Potency", "setting": "[1]", "result": "0.338 µM (active)"}, {"measurement": "Potency", "setting": "[2]", "result": "3.01 µM (active)"}]}
{"smiles": "COC(=O)Cc1ccc(NC(=O)C2=C(C)NC(Nc3nc4ccccc4o3)=NC2c2ccccc2Cl)cc1", "note": "(stereo not given)", "values": [{"measurement": "Potency", "setting": "[1]", "result": "inactive"}, {"measurement": "Potency", "setting": "[2]", "result": "0.756 µM (active)"}]}
{"smiles": "Cc1ccc(-n2c(SCc3cccc(F)c3)nc3[nH]ncc3c2=O)cc1C", "values": [{"measurement": "Potency", "setting": "[1]", "result": "8.49 µM (active)"}, {"measurement": "Potency", "setting": "[2]", "result": "1.51 µM (active)"}]}
{"smiles": "Cc1cccc2nc(-c3ccccn3)c(Nc3ccc(F)cc3)n12", "values": [{"measurement": "Potency", "setting": "[1]", "result": "10.7 µM (active)"}, {"measurement": "Potency", "setting": "[2]", "result": "1.2 µM (active)"}]}
{"smiles": "Cc1nc2c3ccccc3nc(NNC(=O)CCC(=O)N3CCN(c4ccc(F)cc4)CC3)n2n1", "values": [{"measurement": "Potency", "setting": "[1]", "result": "inactive"}, {"measurement": "Potency", "setting": "[2]", "result": "3.79 µM (active)"}]}
{"smiles": "CCCOCc1cc(CN2CCN(c3ccccc3OC)CC2)c(O)c2ncccc12", "values": [{"measurement": "Potency", "setting": "[1]", "result": "13.5 µM (active)"}, {"measurement": "Potency", "setting": "[2]", "result": "7.56 µM (active)"}]}
{"smiles": "COCCOc1nc(N)c2[nH]c(=O)n(Cc3ccc(C(=O)O)cc3)c2n1", "values": [{"measurement": "Potency", "setting": "[1]", "result": "inactive"}, {"measurement": "Potency", "setting": "[2]", "result": "inactive"}]}
{"smiles": "COc1ccccc1Nc1nc(-c2ccccc2F)nc2ccccc12", "values": [{"measurement": "Potency", "setting": "[1]", "result": "inactive"}, {"measurement": "Potency", "setting": "[2]", "result": "12 µM (active)"}]}
{"smiles": "Clc1cccc(-n2ncc3c(NCCCn4ccnc4)ncnc32)c1", "values": [{"measurement": "Potency", "setting": "[1]", "result": "2.13 µM (active)"}, {"measurement": "Potency", "setting": "[2]", "result": "0.379 µM (active)"}]}
{"smiles": "O=C(CSc1nc(-c2ccc(F)cc2)[nH]c1-c1ccc(F)cc1)Nc1ccc2c(c1)OCO2", "values": [{"measurement": "Potency", "setting": "[1]", "result": "2.13 µM (active)"}, {"measurement": "Potency", "setting": "[2]", "result": "0.849 µM (active)"}]}
{"smiles": "Cc1ccc(C)c(NC(=O)C2CCN(S(=O)(=O)c3c(C)noc3/C=C/c3cccs3)CC2)c1", "values": [{"measurement": "Potency", "setting": "[1]", "result": "2.39 µM (active)"}, {"measurement": "Potency", "setting": "[2]", "result": "0.849 µM (active)"}]}
{"smiles": "CCCOCc1cc(CN2CCN(c3cccc(Cl)c3)CC2)c(O)c2ncccc12", "values": [{"measurement": "Potency", "setting": "[1]", "result": "inactive"}, {"measurement": "Potency", "setting": "[2]", "result": "6.74 µM (active)"}]}
{"smiles": "COc1ccc(C(=O)Oc2ccc(C(c3c(C)[nH][nH]c3=O)c3c(C)[nH][nH]c3=O)cc2)cc1", "values": [{"measurement": "Potency", "setting": "[1]", "result": "inactive"}, {"measurement": "Potency", "setting": "[2]", "result": "10.7 µM (active)"}]}
{"smiles": "NCC1OC(OC2C(N)CC(N)C(OC3OC(CO)C(O)C(N)C3O)C2O)C(N)CC1O", "note": "(stereo not given)", "values": [{"measurement": "Potency", "setting": "[1]", "result": "inactive"}, {"measurement": "Potency", "setting": "[2]", "result": "inactive"}]}
{"smiles": "Cc1cccc(OCCCSc2nc(-c3ccc(C(C)(C)C)cc3)nc3cc(=O)[nH]n23)c1C", "values": [{"measurement": "Potency", "setting": "[1]", "result": "inactive"}, {"measurement": "Potency", "setting": "[2]", "result": "13.5 µM (active)"}, {"measurement": "Potency", "setting": "[3]", "result": "37.9 µM (active)"}, {"measurement": "Potency", "setting": "[4]", "result": "inactive"}, {"measurement": "Potency", "setting": "[5]", "result": "inactive"}, {"measurement": "Potency", "setting": "[6]", "result": "inactive"}, {"measurement": "Potency", "setting": "[7]", "result": "inactive"}, {"measurement": "Potency", "setting": "[8]", "result": "inactive"}]}
